# Source: ChEMBL document CHEMBL3988442, “University of Dundee, Small-Polar-MMV Screening Library” (2021)
# About 420 (0.61%) of roughly 69,000 compounds showed an effect of 50% or more. The sample as a whole holds a higher share of strong results than the screen did.
# Biological target: T1, Histidine--tRNA ligase (Leishmania infantum) (UniProt A4I591)
# T1 sequence (whole entry): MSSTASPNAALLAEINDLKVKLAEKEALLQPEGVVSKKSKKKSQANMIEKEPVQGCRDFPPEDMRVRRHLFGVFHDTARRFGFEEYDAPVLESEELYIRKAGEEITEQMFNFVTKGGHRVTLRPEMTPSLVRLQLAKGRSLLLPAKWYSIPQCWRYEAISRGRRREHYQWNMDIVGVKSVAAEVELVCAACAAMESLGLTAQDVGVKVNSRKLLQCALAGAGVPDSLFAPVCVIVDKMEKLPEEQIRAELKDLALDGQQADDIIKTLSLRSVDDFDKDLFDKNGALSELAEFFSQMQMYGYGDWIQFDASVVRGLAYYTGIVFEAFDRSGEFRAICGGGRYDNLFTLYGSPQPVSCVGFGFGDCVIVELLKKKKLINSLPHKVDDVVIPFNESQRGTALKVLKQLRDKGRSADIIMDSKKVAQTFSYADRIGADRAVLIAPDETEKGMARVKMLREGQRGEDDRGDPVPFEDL
# Assay: Leishmania infantum Histidine tRNA synthetase (LdHisRS)
# Format: functional
# Parameters: scale not given: in the data most compounds retested in dose-response had high values
# Settings: 30 µM
row,Structure (SMILES),Percent Effect [%]
1,COc1cc(N2C[C@H](C(=O)NC3CC3)[C@@H]3CCO[C@@H]3C2)ncn1,3.23
2,Cc1noc([C@H]2C[C@H]3OCC[C@H]3N(S(=O)(=O)C3CC3)C2)n1,13.3
3,COCCNC(=O)Cn1c(-c2ccco2)cc2cccnc21,14.8
4,COc1ccccc1CN(C)C(=O)CN1CC(n2nc(C)cc2C)C1,40.2
5,Cc1nnc([C@@]23CCO[C@@H]2CCN(Cc2nccs2)C3)o1,7.92
6,Cc1csc(CN2CC[C@H]3C[C@@H](c4noc(C)n4)O[C@@H]3C2)n1,12.9
7,COc1ccc(N2CCC(N3CCOC(C(F)(F)F)C3)CC2)cc1 (stereo not given),14.3
8,COc1cccc(C2CC(=O)Nc3nc(N4CCCCC4)sc32)c1OC (stereo not given),120
9,NC(=O)C1CCN(C(=O)Cc2cnc(-c3c(Cl)cccc3Cl)s2)CC1,12.1
10,COc1nccnc1-c1cc(NC2CCCC2)nc2[nH]ccc12,6.38
11,N#Cc1cccc(CN2CCN(C(=O)C3CCC3)[C@@H]3CS(=O)(=O)C[C@@H]32)c1,23.3
12,COCCN1CCC(C)(c2cc(O)[nH]n2)CC1,50
13,COCCN1C[C@H]2CN(C(=O)c3ccno3)CCN2C1=O,11.1
14,CN(C)C(=O)CN1CC[C@H]2CN(S(C)(=O)=O)C[C@@H]2C1=O,15.5
15,COc1ccc(CNCC2CCN(c3ccccc3OC)C2)cc1O (stereo not given),16.1
16,CC(C)c1cc(NC(=O)CN2CCc3ccccc3C2)on1,-2.74
17,CCC(C)Sc1ncc(-c2c(C#N)c(N)nc3c2COCC3)cn1 (stereo not given),2.17
18,CC(=O)N1CC[C@H]2CC(=O)N(C3CC3)CC[C@H]2C1,22.2
19,COc1ccccc1C1CC(=O)Nc2c1c(=O)[nH]n2C(C)C (stereo not given),16.5
20,c1cc(-c2ccc3c(c2)CCC32CCNCC2)ccn1,53.5
21,Cc1nc(CN2CCCC2c2ccsc2)nc2ccccc12 (stereo not given),54
22,CCN1C[C@H]2C3(CCN(S(C)(=O)=O)CC3)CC[C@@]2(C(=O)N(C)C)C1,12
23,CN(Cc1ccco1)C(=O)Nc1ccc(=O)n(C)c1,102

row,Structure (SMILES),Percent Effect [%]
1,COC(=O)c1ccc(OC)c(CN2CCN(CC(C)C)C(=O)C2C)c1 (stereo not given),10.8
2,O=C(c1cnnn1-c1ccccc1)N1CCCC(c2ccn[nH]2)C1 (stereo not given),15.7
3,Cc1cccc(CN2C(=O)CC[C@@H]3[C@H]2CCN3Cc2ccc(F)cc2)n1,20.6
4,CN(C(=O)CN1CCc2nn(C)c(=O)cc2C1)c1nccs1,65.9
5,Cc1ccnc(N2CCN(C[C@]3(O)CCCN4CCCC[C@@H]43)CC2)c1,2.86
6,O=C1CC2(CCN(Cc3ccc(C(F)(F)F)nc3)CC2)CN1,15.4
7,CCOc1ccc2nc(CN3CCOC(CN)C3)ccc2c1 (stereo not given),13.4
8,Cn1cc(CN2CCC[C@]3(C(=O)O)CN(c4ncccn4)C[C@@H]3C2)cn1,27.8
9,NC(=O)c1cnc2n1CCN(C(=O)c1cccc(Cn3cccn3)c1)C2,12.6
10,CCCOCC1CCN(C(=O)Cn2cccc(C(F)(F)F)c2=O)C1 (stereo not given),12
11,O=C1[C@@H]2CCN(Cc3ccoc3)C[C@@H]2OCCN1Cc1cccnc1,15.3
12,O=C(c1ccc(F)cc1)N1C[C@H]2CCC[C@@]2(COCc2ccncc2)C1,18.6
13,CCN1CC[C@@]2(C(=O)N3CCCC3)CCN(S(C)(=O)=O)CC[C@@H]12,21.4
14,CCC(C)C(=O)Nc1ccc2oc(=O)n(CCN(C)C)c2c1 (stereo not given),27.7
15,CN1CCO[C@@H]2CN(C(=O)NCc3ccccc3)CC[C@@H]2C1,4.54
16,CC(CCc1ccccc1)NC(=O)Nc1cnn(CC(N)=O)c1 (stereo not given),24.3
17,Cc1ccc(C)c(OC(C)C(=O)NCc2cccnc2)c1 (stereo not given),0
18,Cc1cccc(C(=O)N2C[C@@H]3CCN(c4cccnc4)C[C@@H]3C2)c1,6.57
19,CC(C)CC(=O)N1CC[C@H]2N(C)CC[C@@]2(C(=O)Nc2ccccc2)CC1,15.4
20,Cn1nc2c(cc1=O)CN(Cc1nc(-c3cccs3)no1)CC2,20.3
21,O=C(c1cc(-c2ccco2)cs1)N1CCCC1,55
22,CN(C)CCO[C@H]1CN(Cc2ccc3c(c2)OCO3)[C@@H]2COC[C@H]12,17.1
23,CCCN1C[C@H]2CC[C@@H]1CN(c1nnc(C(C)C)s1)C2,-42.9

row,Structure (SMILES),Percent Effect [%]
1,c1ccc(-c2noc(CN3CCc4cncnc4C3)n2)nc1,36
2,Cn1cc(NS(=O)(=O)c2ccc(OC(F)(F)F)cc2)ccc1=O,82
3,Cc1ccc(S(=O)(=O)Nc2ccc(=O)n(C)c2)cc1,77.5
4,CCN1C[C@H]2[C@@H](C1)N(S(=O)(=O)c1ccccc1)CC[C@H]2OC,24
5,CCn1nnc2c1C(COC)CN(Cc1ccco1)C2 (stereo not given),52.8
6,COCCN1CCCn2cnc(CN(C)C(C)C)c2C1,30
7,Cc1occc1C(=O)N1C[C@@H](OCc2cccnc2)[C@H]2OCCC[C@@H]21,28.2
8,Cc1ncsc1CNc1cccc(OCCN2CCCC2)c1,25.2
9,Cc1cc(N2CCOCC2)ccc1NC(C)c1nc(C(C)(C)C)no1 (stereo not given),28.3
10,CCCc1ccc(CN2CCN(C(=O)NCC)[C@H]3CS(=O)(=O)C[C@H]32)o1,13.2
11,c1ccc(-c2cc(CN3C[C@@H]4CC[C@H](C3)N(CC3CCC3)C4)on2)cc1,51.7
12,COCC(=O)NC[C@@]1(COc2cnccn2)C[C@@H](O)[C@@H](O)C1,10.8
13,c1ccc(OC2COC3(CCN(Cc4ccccn4)CC3)C2)cc1 (stereo not given),15
14,O=C(c1cc(=O)n(-c2ccccc2)[nH]1)N1CCCC(c2ccn[nH]2)C1 (stereo not given),59
15,O=C1CO[C@H]2CN(S(=O)(=O)c3ccccc3)C[C@H]2N1CC1CCCCC1,27.8
16,CN1CCN(Cc2nnc(C3CCN(C(CO)CO)CC3)n2C)CC1,80.7
17,COCCC(=O)N1C[C@@H]2COC[C@]2(COCc2cccnc2)C1,10.7
18,CCCN(C(=O)c1ccncc1)c1nc2c(s1)CCc1c-2cnn1C,82.3
19,CC(=O)N1CCN(c2ccccc2CNc2cncc(C)c2)CC1,11
20,COc1ncccc1CN1C[C@@H]2COC[C@]2(COc2ccccn2)C1,7.69
21,Cc1nn(CCC#N)c(C)c1[C@@H]1C=C[C@@H](NCc2cccc(Cl)c2)C1,50
22,Cn1nc2c(cc1=O)CN(Cc1nc(-c3ccoc3)no1)CC2,16
23,Cc1ccc(CN2CCC[C@@H]3CN(C(=O)c4ccco4)C[C@@H]32)o1,15.5

row,Structure (SMILES),Percent Effect [%]
1,c1cncc(-c2ccc3c(c2)CCC32CCNCC2)c1,20
2,O=C1[C@H]2CN(S(=O)(=O)c3cccs3)C[C@H]2CN1CC1CC1,21.4
3,CNc1nc2c(s1)C(c1c(Cl)cccc1Cl)CC(=O)N2 (stereo not given),74.3
4,O=C(c1ccccc1)N1C[C@@H]2CCCO[C@@H]2[C@H](N2CCCC2)C1,22.8
5,Cc1ccc(-c2ncc(C(=O)N3CCCN4CCC[C@H]4C3)c(O)n2)cc1,11
6,O=c1[nH]nc(-c2cccs2)c2sc(N3CCOCC3)nc12,11.9
7,CCn1nnc2c1C(COCCN(C)C)CN(Cc1ccco1)C2 (stereo not given),1.89
8,Cc1ncc(CN2Cc3ccccc3O[C@]3(CC[C@H](CO)CC3)C2)cn1,11.1
9,Cc1nc(-c2cc(F)c3c(c2)CC(CN)O3)c[nH]1 (stereo not given),26.2
10,CN(C)c1ncccc1N(C)C(=O)Cn1cc(-c2ccccc2)nn1,0
11,CC(C)=CCN1CCN(Cc2nccn2C)[C@H]2CS(=O)(=O)C[C@H]21,11.2
12,Cn1nc2c(cc1=O)CN(CCN1CCCC1=O)CC2,4.39
13,Cc1ccc(-n2cc(S(=O)(=O)Nc3cccc(C(=O)O)c3C)cn2)cc1,13
14,CC(C)CC(=O)N1C[C@@H]2CCN(c3ncccn3)C[C@@H]2C1,17.1
15,CCc1ccc(NC(=O)N2C[C@H]3CC[C@@]4(N=C(C)N(C)C4=O)[C@H]3C2)cc1,24.7
16,CC1CCN(Cc2ccccc2CNC(=O)C2CNC(=O)N2)CC1 (stereo not given),5.18
17,O=C(Cc1csc(-c2ccco2)n1)N1CCN(c2cnccn2)CC1,56.8
18,COc1cccc(CN2CC3(CCNCC3)CCC2=O)c1OC,8.57
19,CC(=O)N1CC[C@H]2OCC[C@@H](C(=O)NCc3ccco3)[C@@H]2C1,10.1
20,CS(=O)(=O)NC1CCN(C(=O)c2ccc(F)cc2)CC1,28.1
21,CC(=O)N1CCO[C@@H]2CN(Cc3cccc(Cl)c3)C[C@@H]2C1,15.3
22,FC1(F)CCN(Cc2cccnc2)CC12CCN(c1ccccn1)C2 (stereo not given),19.6
23,O=C(NC[C@@]1(COc2cnccn2)C[C@@H](O)[C@@H](O)C1)C1CC1,5.41

row,Structure (SMILES),Percent Effect [%]
1,COc1ccccc1CN1C(=O)O[C@@H]2CN(C(C)C)C[C@@H]21,3.33
2,CNC(=O)[C@@H]1CC[C@@H]2[C@@H](CCN2Cc2cn(C)c3ccccc23)O1,13.2
3,Cc1ncc(C(=O)N2CC[C@@]3(O)CCN(C(=O)N(C)C)C[C@H]3C2)cn1,10.6
4,CC(C(=O)Nc1ccnn1C(C)C)N1CCc2nn(C)c(=O)cc2C1 (stereo not given),25
5,CN(C)C(=O)[C@H]1C[C@H]2OCC[C@H]2N(Cc2ccc3c(c2)OCO3)C1,29.4
6,CCOc1ccc(Cl)cc1CNCCCn1ccnc1,9.71
7,Fc1cnc(N2CC[C@@H]3OC(COCc4cccnc4)CC[C@@H]32)nc1 (stereo not given in full),5.26
8,CN1CCN(Cc2c(-c3ccco3)[nH]c3ncccc23)CC1,18.8
9,Cc1[nH]/c(=N\C(=O)c2csc(NCC(C)C)n2)sc1C,20.9
10,Fc1ccc(N2CCC3(CC2)CC(OCc2cccnc2)CO3)cc1 (stereo not given),56.1
11,COCCn1cc(NC(=O)C(C)CCc2ccccc2F)ccc1=O (stereo not given),102
12,O=C1CCC(C(=O)Nc2cnn(-c3ccccc3Cl)c2)N1 (stereo not given),19.5
13,CCOc1nnc(CNC2CCCN(c3ccc(C)nn3)C2)s1 (stereo not given),54.8
14,Cc1ccc(CN2CC[C@@H]3OCCN(S(C)(=O)=O)[C@H]3CC2)s1,7.55
15,CC(=O)N1C[C@@H]2CN(S(=O)(=O)C3CC3)CCO[C@@H]2C1,10
16,CO[C@H]1CN(C(=O)c2ccc[nH]2)[C@@H]2COC[C@H]12,-140
17,Cc1cc(N2CCC(Cc3ccccc3)CC2)nc(-c2ccncc2)n1,62.5
18,O=C1NC(c2ccccc2)=N[C@@]12CC[C@@H]1CN(Cc3ccncc3)C[C@@H]12,25
19,CN1CCCC1c1cccc(Cc2ccccc2F)n1 (stereo not given),16.7
20,Nc1nnc(SCC(=O)c2cc3c(cc2Cl)NC(=O)C3)s1,50
21,Cn1nc2c(cc1=O)CN(Cc1coc(-c3cccs3)n1)CC2,97.6
22,Cc1nc([C@@H]2C[C@@H]3CCN(C(=O)c4ccnnc4)C[C@H]3O2)sc1C,18.4
23,NC(=O)c1ccccc1-n1cc(-c2cccc(C(=O)O)c2)cn1,52.6
